Percent response vs DMSO data for 87 molecules are collected here from PubChem BioAssay AID2025 (NMMLSC, 2009).

The whole screen tested about 330,000 compounds, of which about 980 (0.3%) were called active. This excerpt belongs to a sample that is enriched for actives. Unmarked numbers belong to inactive results.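 Rule for the calls: active = percent response vs DMSO below 50%; inconclusive = fewer than 70 events counted for the yeast strain; inactive = the rest.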

A short description of this assay: RPL19A-GFP expression modulators in yeast, primary screen, cell-based, S. cerevisiae, multiplex flow cytometry, MLPCN (AID 2025).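 Note: median channel GFP fluorescence of the barcoded RPL19A-GFP strain; ratio of sample median GFP to plate DMSO average so 100% = DMSO; lower means less RPL19A-GFP as with rapamycin TOR inhibition.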 The note with it: S. cerevisiae RPL19A-GFP strain, 3 h, at 10 µM, active compounds read low. A general note: A flow cytometer gives signals particle by particle.
Consider `CCC(c1nnnn1Cc1ccccc1)N(Cc1cc2cc(OC)ccc2[nH]c1=O)CC1CCCO1` (configuration not stated), for which the percent response vs DMSO is 94.8%.
Next, `CCc1ccccc1S(=O)(=O)Cc1ccc(C(=O)NCCc2ccccc2)o1`: 96.8%.
The same measure for `CNS(=O)(=O)c1cccc(C(=O)NC2CCCc3ccccc32)c1` (configuration not stated): 101%; for `Cc1cccn2c(=O)c3cc(C#N)c(=O)n(CCCN4CCOCC4)c3nc12`: 37.1% [may fluoresce violet] (active); for `O=C(CC(NS(=O)(=O)c1ccc(Cl)cc1)c1ccco1)NC1CCCC1` (configuration not stated): 96.4%.
The same measure for `O=C(COC(=O)CNC(=O)C1CCCCC1)Nc1cccc(F)c1`: 100%.
As for `COc1ccc(CN2CCCC(N3CCc4ccccc4C3)C2)c(O)c1` (configuration not stated), the percent response vs DMSO was 101%.
Next, `COc1cc(OC)c(C(=O)OCC(=O)N2CC(=O)Nc3ccccc32)cc1OC`: 93.3%.
For `Cc1ccc(OCC(=O)Nc2ccc(N3CCN(C(=O)c4ccco4)CC3)cc2)c(C)c1`, the percent response vs DMSO is 41.5% [may fluoresce violet] (active).
Next, `O=C(COc1cc2oc(=O)c3c(c2cc1Cl)CCC3)NCCCN1CCOCC1`: 112%; `O=C(CC(n1cncn1)C(Cl)(Cl)Cl)c1ccc([N+](=O)[O-])cc1` (configuration not stated): 104%; `O=C(CS(=O)(=O)c1cn(Cc2cccc(F)c2)c2ccccc12)N1CCCCC1`: 43% [may fluoresce violet] (active).
Next, `Cc1noc(C)c1-c1ccc2ncnc(NC(C)c3ccco3)c2c1` (configuration not stated): 99.4%; `O=C(O)CSc1nccc2ccccc12`: 102%.
Next, `O=C(CCS(=O)(=O)c1ccc2c(c1)NC(=O)CS2)NCc1ccccc1Cl`: 100%; `CCOc1cc(N2CCOCC2)c(OCC)cc1NC(=O)COc1cccc2cccnc12`: 38.4% [may fluoresce violet] (active); `O=C(CSc1ncccn1)NCCc1ccccc1`: 99.8%.
For `Cc1cc(NC(=O)CCC(=O)N(CC(=O)NC2CCCC2)c2ccc(F)cc2)no1`, the percent response vs DMSO was 100%.
Next, `CC(=O)OC(C(=O)NCCc1ccccc1)c1cccnc1` (configuration not stated): 47.6% [may fluoresce violet] (active); `CC(=O)Nc1ccccc1C(=O)C(=O)Nc1ccc(F)cc1`: 105%.
Next, `COc1cccc(NC(=O)CSc2nnc(Cc3ccc(OC)c(OC)c3)o2)c1`: 97.7%; `COc1ccc(Cn2c(C)c(C)c(C#N)c2NC(=O)Nc2ccc(F)cc2)cc1`: 97.2%; `Cc1ccc(C2SCC(=O)N2c2ccccc2)cc1` (configuration not stated): 103%.
The same measure for `CCOC(=O)c1nnn(-c2nonc2-n2cccc2)c1CN1CCOCC1`: 95.3%; for `O=c1c2c(nc3nc[nH]n13)CCC2`: 19.2% [may fluoresce violet] (active).
`COC(=O)C1=C(N)Oc2c(oc(CO)cc2=O)C1c1c(F)cccc1Cl` (configuration not stated): the percent response vs DMSO is 103%.
Next, `Oc1ccc2ccc3cccc[n+]3c2c1`: 100%.
Consider `CCOC(=O)C1CCCN(C(=O)CSc2nnc3nc(C)cc(C)n23)C1` (configuration not stated), for which the percent response vs DMSO was 93.7%.
Regarding `CCCN1CCN(C(=O)CCCNC(=O)c2ccc(Cl)cc2)CC1`, the percent response vs DMSO is 98.3%.
The same measure for `COc1ccc(S(=O)(=O)NCCc2cc3ccc(C)c(C)c3[nH]c2=O)cc1`: 101%.
The same measure for `COc1cc(CN2CCCC(C(=O)c3ccc(SC)cc3)C2)cc(Cl)c1O` (configuration not stated): 40.5% [may fluoresce violet] (active); for `CC(=O)Nc1ccc(NC(=O)COC(=O)C2CCC(C(C)(C)C)CC2)cc1` (configuration not stated): 103%.
Take `CCS(=O)(=O)Nc1ccc(C2=NN(C(C)=O)C(c3cccs3)C2)cc1` (configuration not stated): the percent response vs DMSO was 102%.
Next, `Cc1ccc(SCc2cc(=O)[nH]c(N3CCCCC3)n2)cc1`: 97.5%.
Next, `CCOC(=O)CNC(=O)/C=C/c1c(Cl)cccc1Cl`: 94.2%; `OCc1nc(CO)n(Cc2ccccc2)n1`: 34.3% [may fluoresce violet] (active).
As for `O=C1COc2ccc(S(=O)(=O)NCCc3ccc(Cl)cc3)cc2N1`, the percent response vs DMSO is 103%.
The same measure for `COc1ccccc1/C=C/C(=O)OCC(=O)NC1CCCCCC1`: 96.2%.
The same measure for `CCOC(=O)c1c(CN2CCOCC2)n(-c2ccccc2)c2ccc(O)cc12`: 14.2% [may fluoresce violet] (active); for `NNC(=O)C1CC(O)CN1S(=O)(=O)c1ccc(Cl)cc1` (configuration not stated): 101%; for `Cc1ccccc1-c1cc(C(=O)NCC2CC2)n(CC2CC(c3cccnc3)=NO2)n1` (configuration not stated): 104%.
Next, `COc1ccc(-n2nnnc2SCc2nc(N)nc(N3CCOCC3)n2)cc1`: 48.8% [may fluoresce violet] (active); `O=C(CN1C(=O)COc2ccc(Cl)cc21)N1CCOCC1`: 101%.
On to `COc1cccc(N=c2oc3c(C)ncc(CO)c3cc2C(N)=O)c1`, for which the percent response vs DMSO is 95%.
The same measure for `CCOc1ncccc1C(=O)OCC(=O)NC1CC1`: 99.9%.
The same measure for `CN(c1cccc(NC(=O)Nc2ccc(Cl)cc2)c1)S(C)(=O)=O`: 102%.
The same measure for `O=C(C[C@H]1C/C=C\C[C@@H](NC(=O)OCC2c3ccccc3-c3ccccc32)C(=O)O[C@@H](c2ccccc2)CNC1=O)N[C@H](CO)Cc1ccccc1`: 101%.
In the case of `CN(CCCNC(=O)CN1C(=O)CC(C)(C)S(=O)(=O)c2ccccc21)C1CCCCC1`, the percent response vs DMSO is 91.3%.
The same measure for `Cc1cccc(NC(=S)NCc2ccc3[nH]c4c(c3c2)CCCC4)c1`: 105%; for `Cc1cccc(NC(=O)c2ccc3nsnc3c2)c1C`: 103%; for `O=C(NCc1ccccc1Cl)C1CCN(S(=O)(=O)N2CCOCC2)CC1`: 91%.
The same measure for `COc1ccc(CN2CC(C(=O)NCCc3ccc(Cl)cc3)CC2=O)cc1` (configuration not stated): 32.5% [may fluoresce violet] (active); for `O=C(C1CCCO1)N(c1ccc(F)cc1)C1C=CS(=O)(=O)C1` (configuration not stated): 97.9%; for `CCn1cc(C(=O)OCC(=O)Nc2cccc(C)c2)c(=O)c2ccc(C)nc21`: 96.6%.
Next, `Cc1ccc(C23CC4CC(CC(C(=O)NCC(=O)O)(C4)C2)C3)cc1`: 30% [may fluoresce violet] (active); `CCN(CC(=O)NC(=O)NCc1ccccc1)Cc1nc2ccccc2c(=O)[nH]1`: 102%.
In the case of `O=C(c1ccncc1)c1ccc([N+](=O)[O-])cc1`, the percent response vs DMSO is 98.9%.
The same measure for `COc1ccc(C2=Nn3c(nnc3-c3ccccc3OC)SC2)cc1OC1CCCC1`: 92.8%; for `Cc1c(C(C)(C)O)[nH]c2ccc(C#N)cc12`: 91.7%.
Take `CC(Oc1cc2oc(=O)c3c(c2cc1Cl)CCCC3)C(=O)NCc1ccncc1` (configuration not stated): the percent response vs DMSO is 14.1% [may fluoresce violet] (active).
With `CCOc1cc(N2CCOCC2)c(OCC)cc1NC(=O)COc1cccc(Cl)c1`, the percent response vs DMSO was 101%.
The same measure for `CCCCc1c(O)nc2n(c1=O)CCS2`: 93.4%.
Next, `CN(NC(=O)C1CC(=O)N(c2ccccc2)C1)C1=NS(=O)(=O)c2ccccc21` (configuration not stated): 102%.
With `CCOc1ncccc1C(=O)OCc1cn2cc(Cl)ccc2n1`, the percent response vs DMSO was 45.3% [may fluoresce violet] (active).
The same measure for `O=C(CS(=O)(=O)c1ccc(C(F)(F)F)cn1)NNC(=O)c1ccccc1`: 99.4%.
The same measure for `Cc1ccc(Cn2c(C)c3cnn(CC(=O)NCc4ccccn4)c(=O)c3c2C)cc1`: 99.3%; for `O=C1CC(=O)Nc2cc(S(=O)(=O)N3CCN(c4cccc(C(F)(F)F)c4)CC3)ccc2N1`: 97.6%.
For the molecule `O=C(NNS(=O)(=O)Cc1ccccc1)c1ccc([N+](=O)[O-])cc1`, the percent response vs DMSO was 44.4% [may fluoresce violet] (active).
Take `COc1ccc(CNC(=O)C2CCN(C(=O)c3ccccc3)CC2)cc1`: the percent response vs DMSO was 82.1%.
As to `CNC[C@H](CC1CCCCC1)NC[C@H](NCCC1CCCC1)[C@H](C)O`, the percent response vs DMSO is 93.9%.
Next, `CCCOc1ccc(/C=N/NC(=O)C2CC2)c(OCCC)c1`: 101%; `C=CC[C@H](CC(=O)N(CCO)Cc1ccccc1)C(=O)N[C@@H](COC(=O)[C@@H](CC=C)Cc1ccc(F)cc1)Cc1ccccc1`: 96%.
Next, `Cc1nn(Cc2ccccc2)c(C)c1NS(=O)(=O)c1ccccc1`: 125%.
For the molecule `O=C(c1cccc(Cl)c1)N1CCN(Cc2ccccc2)CC1`, the percent response vs DMSO was 103%.
Turning to `Cc1ccc(-c2csc(NC(=O)Cn3[nH]c(=O)c4ccccc4c3=O)n2)cc1`, the percent response vs DMSO was 103%.
The same measure for `NC(=O)c1nsc(C(=O)N(CCCN2CCOCC2)C(C(=O)NC2CCCCC2)c2ccc(Cl)cc2)c1N` (configuration not stated): 38% [may fluoresce violet] (active); for `Cc1ccc(SCC2=NNC(=O)C2)cc1`: 38.4% [may fluoresce violet] (active); for `COc1ccccc1CN1CCN(Cc2cc(OC)c(OC)cc2OC)CC1`: 106%.
Next, `Cc1ccc(OCCCCN2CCCCC2)c(Br)c1`: 96.8%; `COc1ccc(CN2CCCC(C(=O)c3ccc(Cl)cc3)C2)cc1Cn1cncn1` (configuration not stated): 105%; `O=C(Cc1c(F)cccc1Cl)Nc1ccc(-n2cnnn2)cc1`: 94.7%.
In the case of `Cc1nccn1CC(=O)N/N=C/c1ccc(O)c(O)c1`, the percent response vs DMSO is 103%.
Take `CCOc1ccc(C(C(=O)NC2CCCC2)N(C(=O)c2snc(C(N)=O)c2N)C2CCCC2)cc1` (configuration not stated): the percent response vs DMSO was 95.8%.
The same measure for `O=C(Cn1ncc2c3ccccc3n(Cc3ccccc3)c2c1=O)NCc1ccccn1`: 93.6%; for `O=C1CN(C(=O)COC(=O)c2cnc(Cl)c(Cl)c2)c2ccccc2N1`: 18.6% [may fluoresce violet] (active); for `CCCNC(=O)C(=O)Nc1cc2c3c(c1)CCC(=O)N3CCC2`: 100%.
Next, `Cc1cc(OCC(=O)Nc2c(C)n(C)n(-c3ccccc3)c2=O)ccc1[N+](=O)[O-]`: 97.2%.
